± gives the standard deviation of the averaged measurements. The full ranking holds about 25,000 sequences; the median of “ln(normalized median fluorescence intensity)” is about 8.9, and the highest 2% start at about 10. For the sample, the highest values were picked, then their nearest neighbours and some sequences at random.

The assay relates to PfAP2-LT AP2 domain (GST-tagged). As to the kind of experiment: gcPBM binding intensity (ln(normalized median fluorescence intensity)); higher = stronger DNA binding. A digest of the protocol:
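Probes on an Agilent 4 × 180k array were primer-extended, double-stranded and 36 bp long, taken from intergenic genomic regions, with negative controls added. GST-tagged P. falciparum DNA-binding domains from E. coli, about 25 μg on average, were applied to the array for 1 h in 1× PBS containing 1% milk, 0.2 mg/ml BSA, 0.5% salmon testes DNA and 0.03% Triton X-100. Binding intensity, obtained after Alexa488 anti-GST antibody detection and a 488 nm scan, is the highest Masliner-normalised natural-log median intensity across replicate spots of either probe orientation.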
With “TAAATACAGACATACACACATACACCCACATATATA [CACACA_site547]”, the “gcPBM binding intensity (ln)” value amounted to 9.76 ± 0.38.

In the case of “AGGACAAGGGTTACATGTACATATATATATATATAT [XGTACX_site901]”, the “gcPBM binding intensity (ln)” value was 10.2 ± 0.14.

Turning to “ATTAAACCGTGGGAGCACACACACACACACACACAT [TGCATGCA_negctrl_site72]”, the “gcPBM binding intensity (ln)” value came to 10.6 ± 0.4.

Consider “TAAAAAGGAAAACACACACACACATATATATATATA [CACACA_site3588]”, for which the “gcPBM binding intensity (ln)” value amounted to 10.2 ± 0.26.

In the case of “AAAAATTTGGCATACACACACACACCGACACAGACA [CACACA_site4489]”, the “gcPBM binding intensity (ln)” value was 10 ± 0.23.

Consider “GGTACATACAGACACACACACAAAAAAAAAAAAATA [CACACA_site6844]”, for which the “gcPBM binding intensity (ln)” value was 9.81 ± 0.64.

Take “CACAAGAAAGTTCACACACACACATATATATATATA [CACACA_site6009]”: the “gcPBM binding intensity (ln)” value was 9.93 ± 0.62.

For the sequence “TATACTTTATATATTTTGTATATATATTTTTTTTAT [TGCATGCA_negctrl_site530]”, the “gcPBM binding intensity (ln)” value worked out at 8.8 ± 0.48.

For “TATAAATAAAAACACACACACATATATATATATATA [CACACA_site2319]”, the “gcPBM binding intensity (ln)” value was determined as 9.88 ± 0.12.

Regarding “ATAAGGATCAGACACAAACACACATATATATATATA [CACACA_site558]”, the “gcPBM binding intensity (ln)” value amounted to 10.1 ± 0.13.

Regarding “TTATTTATAAATATTAATTTTTTTTTTTTTTTTTTT [XGTACX_negctrl_site105]”, the “gcPBM binding intensity (ln)” value is 8.01 ± 0.5.

As to “TCATTCATATGTTACACACACACACCCACATAAAAA [CACACA_site3245]”, the “gcPBM binding intensity (ln)” value stood at 9.8 ± 0.23.

Take “ACATATAAATATATTACACACACACTAAAAAAATAA [CACACA_site6209]”: the “gcPBM binding intensity (ln)” value was 9.69 ± 0.27.

In the case of “TAATATATATTATTATGTACATATATTGATTCCTTG [XGTACX_site6830]”, the “gcPBM binding intensity (ln)” value came to 8.85 ± 0.47.

On to “CCTGAACACATACATACACACACACTAATAAAAAAA [CACACA_site8023]”, for which the “gcPBM binding intensity (ln)” value stood at 9.69 ± 0.46.

In the case of TTATATTATATATATGTGCACATTTTTAAACTTGGA, the “gcPBM binding intensity (ln)” value amounted to 8.77 ± 0.47.

“CACAGACACCCATACACACACATACCCATATATATA [CACACA_site5023]”: the “gcPBM binding intensity (ln)” value worked out at 9.56 ± 0.34.

With “TATAAAATAAATAACAAAAAAAATAAAATAAAAATA [TGCATGCA_negctrl_site297]”, the “gcPBM binding intensity (ln)” value came to 8.6 ± 0.7.

Turning to “TTATATATACCATAATGTACTCTATTATATAAAAAA [XGTACX_site7464]”, the “gcPBM binding intensity (ln)” value came out at 8.41 ± 0.4.

With “ATATTTTCCCTTTATAGGAGCACAAAAATTAAATGT [CACACA_negctrl_site1114]”, the “gcPBM binding intensity (ln)” value was found to be 8.46 ± 0.35.

Turning to “TATATATATATATATATACACACTATATAATTCAAA [CACACA_site1023]”, the “gcPBM binding intensity (ln)” value stood at 9.67 ± 0.042.

For the sequence AACCATTGGGAAAGGGTGCACATATATATATATATA, the “gcPBM binding intensity (ln)” value was 10.09 ± 0.099.

Regarding “TTATTTTCTTTTTCTTGTACACACATAATATGGATG [XGTACX_site1481]”, the “gcPBM binding intensity (ln)” value turned out to be 9.17 ± 0.54.

On to GTTAATTTTTGTATAGTGCAAAAATATAATAGTATG, for which the “gcPBM binding intensity (ln)” value was 8.64 ± 0.48.

“TATTGTTTTAAAGAGACATGCAATATATATTATTCC [TGCATGCA_site752]”: the “gcPBM binding intensity (ln)” value came out at 8.51 ± 0.42.

For the sequence “ATAAATAAAAACACAAAACAAAACAAAACAAAACAA [CACACA_negctrl_site1257]”, the “gcPBM binding intensity (ln)” value was determined as 8.82 ± 0.4.

For “ATATATATATATAACACACGCAAAAAAATTAAATAA [CACACA_site1400]”, the “gcPBM binding intensity (ln)” value was 9.16 ± 0.38.

“ATGTATAATATTTTCACACACAAGAAAAAAGAAAAG [CACACA_site3591]”: the “gcPBM binding intensity (ln)” value is 9.27 ± 0.36.

Consider “TATATATAATTATAAGAACACACATATATATATATA [CACACA_site8786]”, for which the “gcPBM binding intensity (ln)” value was 9.46 ± 0.36.

As for “AACTATTACTTTCTTTCACACATTTTTTTTTTTTTT [CACACA_site5355]”, the “gcPBM binding intensity (ln)” value stood at 8.94 ± 0.59.

Take “AAATAAAACAGACACACACACACATACACAAAAAAA [CACACA_site7753]”: the “gcPBM binding intensity (ln)” value amounted to 10.1 ± 0.22.

For the sequence “AAATAACACATATATACACACATATAACTATAATAT [CACACA_site7298]”, the “gcPBM binding intensity (ln)” value is 9.29 ± 0.4.

For “AAAAATTTGGCATACACACACACACCCACACCCACA [CACACA_site587]”, the “gcPBM binding intensity (ln)” value was 10.03 ± 0.042.

“CACAGATATATACATACACACATATATACACATATA [CACACA_site6323]”: the “gcPBM binding intensity (ln)” value was 9.39 ± 0.32.

Take “AATAATAATTTAAAAAGTACATTCTAATAAACACGT [XGTACX_site1444]”: the “gcPBM binding intensity (ln)” value amounted to 8.78 ± 0.52.

For the sequence “ATAAATATTAAAAGTACACACAGATACACTAATTAT [CACACA_site1808]”, the “gcPBM binding intensity (ln)” value is 9.16 ± 0.36.

Regarding “AACAAATTAATTCTAGTGCAGGACGTATTTGTGTAC [GTGCAC_site9907]”, the “gcPBM binding intensity (ln)” value amounted to 8.88 ± 0.36.

For “TATAGATACAGATACACACACACACCGACATATATA [CACACA_site5832]”, the “gcPBM binding intensity (ln)” value is 10 ± 0.22.

For the sequence “CTCCATATGAAACACACACACAAATGAAAAAAATAT [CACACA_site3018]”, the “gcPBM binding intensity (ln)” value came to 9.82 ± 0.4.

“ATCAAATAGAGACACACACACCTAAACATAAAAGAA [CACACA_site7321]”: the “gcPBM binding intensity (ln)” value was determined as 9.78 ± 0.48.

Regarding “ATACGACAAATATAAAGTACAAGCTTGGTTTTTATA [XGTACX_site8103]”, the “gcPBM binding intensity (ln)” value is 8.88 ± 0.59.

Turning to “CAAAAGGATAGGCACACACACACACCGATATATATA [CACACA_site8685]”, the “gcPBM binding intensity (ln)” value came out at 10.1 ± 0.21.

Take “AAAAAAAACATACATACACACACATAAATATATATA [CACACA_site8864]”: the “gcPBM binding intensity (ln)” value amounted to 9.72 ± 0.23.

Take “GGAAACACAATATATACACACATATATATATATATA [CACACA_site235]”: the “gcPBM binding intensity (ln)” value is 10.1 ± 0.021.

Take “AAAAAAAAAAAAAATATATATATATATATATATATA [CACACA_negctrl_site540]”: the “gcPBM binding intensity (ln)” value amounted to 10.1 ± 0.25.

In the case of “GTAGACTGAAACCACACACACATATATAAATATATT [CACACA_site6433]”, the “gcPBM binding intensity (ln)” value stood at 9.68 ± 0.38.

Turning to “TTGCCATTAATTTATACACACACATTTTAATTTTTT [CACACA_site8150]”, the “gcPBM binding intensity (ln)” value is 9.16 ± 0.39.

Turning to “TGTACAAATATGTACACACACACATATATATATATA [CACACA_site584]”, the “gcPBM binding intensity (ln)” value was 9.88 ± 0.085.

The values are drawn from the supplement of paper PMC11417369.
